Source: PubChem BioAssay AID1159580 (chemical genetic matrix, 2015)
Among all 5,500 compounds or so, about 2,000 (36%) were called active. Roughly 18% stayed inconclusive and do not appear here. Rule as the data show it: active = normalized growth mostly below about 0.91 (no sharp cut-off); inconclusive = no clear call, values can overlap the other calls; inactive = mostly above about 0.92. Some of the results follow.

Assay: chemical genetic growth profiling, strain panel (AID 1159580);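 also: tested at 20 µM; growth read once vehicle control cultures reached saturation at 30 °C; 1 = growth at the plate median or of vehicle wells; lower values mean less growth of the strain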
Conditions: S. cerevisiae deletion strains, growth OD

Measured: normalized growth

CC(C)c1c(O)ccc2c1CCC1[C@@](C)(CO)CCC[C@]21C (stereo partly specified)
active: locus YKR001C, strain vps1, active compounds read low 0.895 | locus YLR039C, strain RIC1, active compounds read low 0.443 | locus YLR262C, strain YPT6 (second series), active compounds read low 0.842 | locus YLR262C, strain YPT6, active compounds read low 0.397 | locus YLR418C, strain cdc73, active compounds read low 0.725 | locus YNL307C, strain MCK1, active compounds read low 0.885 | locus YOR184W, strain ser1, active compounds read low 0.778 | locus YPR163C, strain tif3, active compounds read low 0.883
inactive: locus YJL168C, strain set2, active compounds read low 0.957 | locus YJL187C, strain SWE1 (second series), active compounds read low 0.918 | locus YJR066W, strain TOR1, active compounds read low 1.01 | locus YKL009W, strain mrt4, active compounds read low 0.91 | locus YKL068W, active compounds read low 0.965 | locus YKL085W, strain MDH1 (second series), active compounds read low 0.961 | locus YKL085W, strain MDH1, active compounds read low 0.961 | locus YKL160W, strain elf1, active compounds read low 1.02 | locus YKL190W, strain CNB1, active compounds read low 0.979 | locus YKR026C, strain gcn3, active compounds read low 1.02 | locus YKR091W, strain srl3, active compounds read low 1.01 | locus YLL001W, strain dnm1, active compounds read low 1.01 | locus YLL026W, active compounds read low 1.01 | locus YLL041C, strain sdh2, active compounds read low 1.03 | locus YLR027C, strain aat2, active compounds read low 0.999 | locus YLR058C, strain SHM2, active compounds read low 0.944 | locus YLR102C, strain apc9, active compounds read low 0.959 | locus YLR113W, strain HOG1, active compounds read low 0.996 | locus YLR221C, strain rsa3, active compounds read low 1.01 | locus YLR258W, strain gsy2, active compounds read low 1.03 | locus YLR268W, strain sec22, active compounds read low 0.926 | locus YLR320W, strain mms22, active compounds read low 1.01 | locus YLR330W, strain CHS5, active compounds read low 0.951 | locus YLR342W, strain FKS1, active compounds read low 1.01 | locus YLR357W, strain rsc2, active compounds read low 1.08 | locus YLR370C, strain arc18, active compounds read low 1.03 | locus YLR371W, strain rom2, active compounds read low 0.97 | locus YLR384C, strain iki3, active compounds read low 1.03 | locus YML016C, strain PPZ1, active compounds read low 0.97 | locus YML032C, strain rad52, active compounds read low 0.909 | locus YML120C, strain ndi1, active compounds read low 1.02 | locus YML124C, strain tub3, active compounds read low 0.959 | locus YMR058W, strain fet3, active compounds read low 1.02 | locus YMR078C, strain ctf18, active compounds read low 0.928 | locus YMR125W, strain sto1, active compounds read low 1.03 | locus YMR129W, active compounds read low 1.02 | locus YMR205C, strain PFK2, active compounds read low 1.01 | locus YMR223W, strain ubp8, active compounds read low 0.914 | locus YMR231W, strain pep5, active compounds read low 1.04 | locus YMR307W, strain GAS1, active compounds read low 0.7 | locus YNL067W, strain RPL9B, active compounds read low 0.939 | locus YNL071W, strain lat1, active compounds read low 1.02 | locus YNL183C, strain NPR1, active compounds read low 0.994 | locus YNL209W, strain ssb2, active compounds read low 1.02 | locus YNL233W, strain BNI4, active compounds read low 0.885 | locus YNL248C, strain rpa49, active compounds read low 1.04 | locus YNL250W, strain rad50, active compounds read low 0.965 | locus YNL271C, strain bni1, active compounds read low 0.961 | locus YNL298W, strain CLA4, active compounds read low 0.951 | locus YNL322C, strain KRE1 (second series), active compounds read low 1.03 | locus YNR049C, strain mso1, active compounds read low 1.01 | locus YNR052C, strain pop2, active compounds read low 0.92 | locus YOL012C, strain htz1 1.16 | locus YOL147C, strain pex11, active compounds read low 0.942 | locus YOR001W, strain rrp6, active compounds read low 1.02 | locus YOR061W, strain CKA2, active compounds read low 0.964 | locus YOR069W, strain VPS5, active compounds read low 0.965 | locus YOR070C, strain gyp1, active compounds read low 1.01 | locus YOR080W, strain dia2, active compounds read low 1.02 | locus YOR083W, strain WHI5, active compounds read low 1.02 | locus YOR106W, strain vam3, active compounds read low 1.04 | locus YOR136W, strain idh2, active compounds read low 0.966 | locus YOR144C, strain elg1, active compounds read low 0.961 | locus YOR231W, strain MKK1, active compounds read low 1.03 | locus YOR265W, strain rbl2, active compounds read low 1 | locus YOR270C, strain vph1, active compounds read low 1.01 | locus YOR290C, strain snf2, active compounds read low 1.04 | locus YOR316C, strain cot1, active compounds read low 0.956 | locus YPL051W, strain arl3, active compounds read low 1.02 | locus YPL055C, strain LGE1, active compounds read low 0.887 | locus YPL078C, strain atp4, active compounds read low 1.04 | locus YPL106C, strain sse1, active compounds read low 1.07 | locus YPL240C, strain hsp82, active compounds read low 1.01 | locus YPL256C, strain CLN2, active compounds read low 1.08 | locus YPR119W, strain clb2, active compounds read low 0.948 | locus YPR141C, strain kar3, active compounds read low 0.955 | locus YPR167C, strain met16, active compounds read low 0.953 | strain wtn01, active compounds read low 0.945
